From PubChem BioAssay (NCATS) come the findings set out here.

“And” between values parts separate entries of the source, which are not always exact repeats. Equal entries are not always repeated. Inconclusive results are not listed. The source made the active and inactive calls. Unless noted, calls follow the shape of the dose curve; as a rule, active = well fitted curve in the direction sought with a large enough effect; inconclusive = small, poorly fitted or top-dose-only effect, or another doubt; inactive = no such curve, though single readings can be large; an effect the other way counts as inactive or inconclusive.

The nature of experiment [1]: qHTS Assay for Identification of Small Molecule Agonists for NFkB Signaling Pathway. (AID 624478).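 Also: compounds tested together with TNF alpha at its EC50 of 10 pM; 0% is about no effect.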 Put shortly: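 Activators were sought in reporter cells stimulated at the TNF alpha EC50 (10 pM final). Compound and cytokine were co-incubated 5 hours at 37 C before beta-lactamase substrate detection by dual-emission fluorescence.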
Experiment [2] can be described thus: qHTS Assay for Identification of Small Molecule Antagonists for NFkB Signaling Pathway. (AID 624479; calls by dose curve; also: potency is read from the fitted curve at half-maximal effect). (qHTS replaces the single test concentration by a dilution series.)
A short description of experiment [3]: Cell Proliferation Assay against the HBL1 Cell Line (AID 651646).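 Also: cells exposed to compound for 48 h before reading.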 The settings on record: HBL1 DLBCL cells; at 46.1 µM (top of the series). An outline of the steps:
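HBL1, 500 cells/well, RPMI no phenol red + 5% FBS; cpd pinned, 48 h 37C/5% CO2; CellTiter-Glo, 15 min RT, luminescence. % activity: DMSO = 100%, bortezomib 9.2 uM final = 0%.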

Experiment [4] in a line: Cell Proliferation Assay against the TMD8 Cell Line (Caspase readout at 16 hrs) (AID 651712). Also: potency is read from the fitted curve at half-maximal effect. An outline of the steps:
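Caspase-Glo luminescence after 16 h compound exposure of TMD8 cells, 37 °C, 5% CO2. Medium: RPMI without phenol red, 5% FBS. Normalisation: DMSO = 0%, bortezomib 9.2 uM final = 100%.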

Experiment [5] in a line: Cell Proliferation Assay against the TMD8 Cell Line (Caspase readout at 8 hrs) (AID 651713). Also: potency is read from the fitted curve at half-maximal effect. An outline of the steps:
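Caspase 3/7 activation in ABC DLBCL TMD8 cells is measured by luminescence after an 8 h compound exposure at 37C. Relative light units are scaled between DMSO (0%) and 9.2 uM final bortezomib (100%).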

The nature of experiment [6]: Cell Proliferation Assay against the TMD8 Cell Line (AID 651645).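 Also: cells exposed to compound for 48 h before reading.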 As to conditions: TMD8 DLBCL cell line proliferation/viability; at 46.1 µM (top of the series). Put shortly: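 TMD8 cells, 500/well in RPMI with 5% FBS, dosed immediately and grown 48 h at 37 C, 5% CO2. CellTiter-Glo luminescence normalised to DMSO 100% and 9.2 uM bortezomib (final) 0%.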
Experiment [7] in a line: qHTS assay for small molecule agonists of the antioxidant response element (ARE) signaling pathway (AID 651741; active = well fitted activation curve with a large enough effect in the signal ratio; the % refers to the signal ratio; also: potency is read from the fitted curve at half-maximal effect). The settings on record: HepG2 ARE-bla reporter, beta-lactamase FRET ratio, 16 h. Put shortly:
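Stably integrated ARE-beta-lactamase reporter HepG2 cells; 16 h compound incubation, 37 C; LiveBLAzer FRET substrate 2 h at room temperature; fluorescence intensity.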

Regarding `CC(=O)SC[C@@H](C)C(=O)N1CCC[C@H]1C(=O)N[C@@H](Cc1ccccc1)C(=O)O`, the result in experiment [1] was inactive. The Potency in experiment [2] is 8.41 µM (active). Further, the viability, percent of control in experiment [3] came out at 97.5%. In addition, the Potency result in experiment [4] and in experiment [5] was “inactive” throughout.

As to `O=C(c1ccc(Nc2nccc(-c3cc4ccccc4s3)n2)cc1)N1CCC(N2CCCC2)CC1`, the molecule was called inactive in experiment [1]. In experiment [2], the Potency was 0.266 µM (active). For the same molecule, the viability, percent of control in experiment [3] was 0.745%. In experiment [4], the Potency result was “inactive”.

`Cn1c(=O)n(-c2ccc(C(C)(C)C#N)cc2)c2c3cc(-c4cnc5ccccc5c4)ccc3ncc21`: in experiment [1], the call was inactive. In addition, the Potency result in experiment [2] was “inactive”. Further, the viability, percent of control in experiment [3] came out at 38.2%. Besides, the Potency in experiment [4] is 20.9 µM (active).

Consider `c1cc(-c2cnn3cc(-c4ccc(OCCN5CCCCC5)cc4)cnc23)ccn1`, for which the call in experiment [1] was inactive. The viability (% of control) in experiment [6] stood at 2.17%. In addition, the viability, percent of control in experiment [3] worked out at 8.17%.

In the case of `COc1cc2c(Oc3ccc4[nH]c(C)cc4c3F)ncnc2cc1OCCCN1CCCC1`, in experiment [1], the molecule was classed as inactive. Moreover, in experiment [6], the viability (% of control) stood at 1.51%. The viability, percent of control in experiment [3] is 1.27%.

As to `Cc1cn2c(-c3cn[nH]c3)cnc2c(Nc2ccc(C(=O)N3CCNCC3)cc2F)n1`, the result in experiment [1] was inactive. The viability (% of control) in experiment [6] turned out to be 35.7%. In addition, the viability, percent of control in experiment [3] came out at 85.6%.

`Cc1cnc(Nc2ccc(F)cc2Cl)nc1-c1c[nH]c(C(=O)N[C@H](CO)c2cccc(Cl)c2)c1`: in experiment [1], the outcome was inactive. In addition, the viability, percent of control in experiment [3] is 0.107%.

With `CCC(=C(c1ccccc1)c1ccc(OCCN(C)C)cc1)c1ccccc1`, the Potency in experiment [2] was 21.1 µM (active); in experiment [5], 33.2 µM (active). In addition, the viability, percent of control in experiment [3] was -1.5%.

Regarding `O=C(NCCCNc1nc(Nc2cccc(NC(=O)N3CCCC3)c2)ncc1I)c1cccs1`, in experiment [1], the molecule was classed as inactive. Further, the Potency in experiment [2] is 9.43 µM (active) and 5.3 µM (active); in experiment [4], 13.2 µM (active) and 5.9 µM (active); in experiment [5] it was 26.4 µM (active) and 29.6 µM (active). The viability, percent of control in experiment [3] is 26.8% and 21.3%.

For `Cc1cc(Nc2cc(N3CCN(C)CC3)nc(Sc3ccc(NC(=O)C4CC4)cc3)n2)n[nH]1`, the molecule was called inactive in experiment [1]. Further, the viability (% of control) in experiment [6] came to 19.5%. Besides, the viability, percent of control in experiment [3] came out at 27.1%. Besides, in experiment [5], the Potency result is “inactive”.

On to `CC(=O)Nc1sc2c(c1-c1nc3ccccc3s1)CNC2`, for which, in experiment [1], the molecule was classed as inactive. Moreover, the viability (% of control) in experiment [6] came out at 4.93%. In addition, in experiment [3], the viability, percent of control worked out at 22.5%. Moreover, the Potency in experiment [5] is 33.2 µM (active).

Turning to `CC(=O)c1c(C)c2cnc(Nc3ccc(N4CCNCC4)cn3)nc2n(C2CCCC2)c1=O`, in experiment [1], the outcome was inactive. Further, the Potency in experiment [2] is 16.8 µM (active); in experiment [4] it was 18.7 µM (active); in experiment [5] it was 33.2 µM (active). For the same molecule, the viability, percent of control in experiment [3] was 1.52%.

As for `CC(C)=CCCC(C)=CCCC(C)=CCSc1ccccc1C(=O)O`, the viability, percent of control in experiment [3] amounted to 85.3%. Further, the Potency result in experiment [4] and in experiment [5] was “inactive” in each case.

As for `Cc1ccc(C(N)=O)cc1Nc1nccc(-c2cn(C(C)C)c3cnccc23)n1`, the molecule was classed as inactive in experiment [1]. The Potency in experiment [2] was 0.421 µM (active); in experiment [4], 2.64 µM (active); in experiment [5], 14.8 µM (active). The viability, percent of control in experiment [3] was determined as 14.4%.

For `O=C(O)CCCc1c[nH]c2ccccc12`, the Potency in experiment [7] is 61.1 µM (active).

For the molecule `Fc1cc(-c2cccc3ncc(-c4cnn(C5CCNCC5)c4)nc23)cc(F)c1CN1CCOCC1`, the call in experiment [1] was inactive. In addition, the viability (% of control) in experiment [6] came out at 1.53%. The viability, percent of control in experiment [3] was determined as 2.06%.

As for `Cn1cncc1[C@@](N)(c1ccc(Cl)cc1)c1ccc2c(c1)c(-c1cccc(Cl)c1)cc(=O)n2C`, the result in experiment [1] was inactive. Moreover, the viability (% of control) in experiment [6] is 1.01%. Besides, the viability, percent of control in experiment [3] turned out to be 1.3%.

Consider `Cn1cc(-c2[nH]c3cc(NC(=O)[C@H](N)C4CCCCC4)cc4c3c2C=NNC4=O)cn1`, for which, in experiment [1], the outcome was inactive. Moreover, the Potency result in experiment [2] is “inactive”. Moreover, in experiment [3], the viability, percent of control is 21.5%. Moreover, the Potency in experiment [4] is 0.166 µM (active).

With `CC(C)(C)c1cc(C(C)(C)C)c(NC(=O)c2c[nH]c3ccccc3c2=O)cc1O`, the Potency in experiment [2] is 23.7 µM (active). For the same molecule, the viability, percent of control in experiment [3] amounted to 5.33%.

Consider `CCN(CC)CCCCNc1ncc2cc(-c3cc(OC)cc(OC)c3)c(NC(=O)NC(C)(C)C)nc2n1`, for which, in experiment [1], the call was inactive. For the same molecule, the viability, percent of control in experiment [3] was determined as 7.6%. Further, the Potency entry in experiment [4] was “inactive”. For the same molecule, in experiment [5], the Potency is 26.4 µM (active).

Consider `CNc1nccc(-c2cccnc2Oc2cc(C(=O)Nc3cccc(C(F)(F)F)c3)ccc2C)n1`, for which the molecule was classed as inactive in experiment [1]. The Potency in experiment [2] is 13.3 µM (active). Further, in experiment [6], the viability (% of control) was found to be 6.17%. The viability, percent of control in experiment [3] is 25.3%. For the same molecule, in experiment [5], the Potency result is “inactive”.

Take `COc1cc(=C2C=c3ccccc3=N2)[nH]c1=Cc1[nH]c(C)cc1C`: the Potency result in experiment [2] and in experiment [5] was “inactive” in each case. The viability (% of control) in experiment [6] amounted to 6.25%. Moreover, the viability, percent of control in experiment [3] amounted to 26%.

Turning to `CC(=O)OCC(=O)[C@@]1(O)[C@H](C)C[C@H]2[C@@H]3C=C(C)C4=Cc5c(cnn5-c5ccccc5)C[C@]4(C)[C@@H]3[C@@H](O)C[C@@]21C`, in experiment [1], the molecule was classed as inactive. Further, in experiment [6], the viability (% of control) amounted to 3.02%. Besides, the viability, percent of control in experiment [3] was 2.93%. Moreover, in experiment [4], the Potency is 20.9 µM (active). Further, the Potency result in experiment [5] was “inactive”.

In the case of `Cc1cc(Nc2cc(N3CCN(C)CC3)nc(C=Cc3ccccc3)n2)n[nH]1`, the molecule was classed as inactive in experiment [1]. Besides, the viability (% of control) in experiment [6] is 9.16%. In addition, in experiment [3], the viability, percent of control turned out to be 3.87%. The Potency entry in experiment [5] was “inactive”.

For `O=C(O)c1ccc2c(c1)nc(Nc1cccc(Cl)c1)c1ccncc12`, the molecule was classed as inactive in experiment [1]. Also, in experiment [2], the Potency is 0.298 µM (active). Further, in experiment [6], the viability (% of control) amounted to 0.231%. Also, the viability, percent of control in experiment [3] came to 32.2%. The Potency result in experiment [5] is “inactive”.

In the case of `CC1(O)CC(c2nc(-c3ccc4ccc(-c5ccccc5)nc4c3)c3c(N)nccn23)C1` (stereo unspecified), the call in experiment [1] was inactive. For the same molecule, the viability (% of control) in experiment [6] came to 2.23%. Also, in experiment [3], the viability, percent of control is 43%. The Potency in experiment [4] is 26.4 µM (active). In addition, the Potency entry in experiment [5] is “inactive”.

On to `O=C(C=Cc1cccc(S(=O)(=O)Nc2ccccc2)c1)NO`, for which the outcome in experiment [1] was inactive. Also, the viability, percent of control in experiment [3] worked out at 2.01%. For the same molecule, the Potency in experiment [4] was 0.935 µM (active). Further, in experiment [5], the Potency entry was “inactive”.

As for `CC[C@H](CO)Nc1nc(NCc2ccccc2)c2ncn(C(C)C)c2n1`, in experiment [1], the call was inactive. Moreover, the viability (% of control) in experiment [6] worked out at 7.77%. For the same molecule, the viability, percent of control in experiment [3] is 55%. Moreover, the Potency in experiment [4] was 0.935 µM (active).
